Paper PMC4242493, “Sequence specificity incompletely defines the genome-wide occupancy of Myc”
The full ranking holds about 33,000 sequences; the median of “normalized occupancy” is about 0.075, and the highest 2% start at about 0.095. What follows is part of a selection rich in the highest values, with near analogues and random picks from the rest.

These sequences were tested against MaxL homodimer (Homo sapiens, UniProt P61244 1-160) (assay: universal protein-binding microarray (PBM); PBS-based mixture, 10 nM His-tagged protein dimer, 2% milk, 200 ng/uL BSA, 50 ng/uL salmon testes DNA, 0.02% TX-100; detection with Alexa 488 anti-His antibody;; high values mean tight binding). Conditions: protein: recombinant; tags: C-terminal His-tag (pET21a); chain copies: 2; dsDNA, one strand shown.
Sequence of MaxL homodimer (P61244 whole entry): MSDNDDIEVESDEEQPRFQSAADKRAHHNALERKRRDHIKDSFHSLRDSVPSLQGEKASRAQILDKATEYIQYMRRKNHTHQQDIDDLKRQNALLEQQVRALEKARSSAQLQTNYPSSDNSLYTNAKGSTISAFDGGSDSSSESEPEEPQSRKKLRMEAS
Summary of the method: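 His-tagged protein dimer at 10 nM was bound to Agilent 4 x 44 K 'all 10-mer' universal arrays and detected with 10 ng/μL fluorophore-conjugated anti-His antibody on a GenePix 4400A, giving an intensity per 8-mer. Binding occupancy normalises each intensity to the top-ranked one.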

In order of falling binding signal:
1. CATGTGAC  0.168 normalized occupancy
2. GCACGCGC  0.15 normalized occupancy
3. CGCGTGCA  0.134 normalized occupancy
4. CATGTGAG  0.128 normalized occupancy
5. CATGTGAA  0.127 normalized occupancy
6. ACAGCGTG  0.123 normalized occupancy
7. CGTGCACG  0.123 normalized occupancy
8. CGCGTGCC  0.118 normalized occupancy
9. AGCGCGTG  0.117 normalized occupancy
10. ACGTGTAT  0.117 normalized occupancy
11. GCACGCGA  0.109 normalized occupancy
12. AGCGTGCG  0.109 normalized occupancy
13. ACGTGACA  0.108 normalized occupancy
14. AGCGTGCA  0.108 normalized occupancy
15. CCACCTGG  0.105 normalized occupancy
16. ATAGCGTG  0.104 normalized occupancy
17. GCGTGACC  0.103 normalized occupancy
18. ACGTGACC  0.103 normalized occupancy
19. GCGTGACA  0.103 normalized occupancy
20. ACGTGTAG  0.103 normalized occupancy
21. GCGTGTAC  0.1 normalized occupancy
22. ACGTGTAA  0.1 normalized occupancy
23. CCACCTGA  0.099 normalized occupancy
24. CCACCTGC  0.0984 normalized occupancy
25. ACGTGTAC  0.0984 normalized occupancy
26. GGCGTGCA  0.0978 normalized occupancy
27. CACGCTAG  0.0976 normalized occupancy
28. ACGTGACG  0.0972 normalized occupancy
29. CACGCTAC  0.0972 normalized occupancy
30. AGCGTGCC  0.0969 normalized occupancy
31. AGAGCGTG  0.0963 normalized occupancy
32. CATGGCAA  0.0963 normalized occupancy
33. CGTGCACA  0.0958 normalized occupancy
34. GCGTGTCC  0.0957 normalized occupancy
35. ACACCTGC  0.0956 normalized occupancy
36. ACGTGACT  0.0933 normalized occupancy
37. ACGTGTCC  0.0932 normalized occupancy
38. AGGTGTAT  0.0924 normalized occupancy
39. GCGTGTAA  0.0923 normalized occupancy
40. CTCGTGCC  0.0909 normalized occupancy
41. AATGTGAC  0.0908 normalized occupancy
42. TGTGCACA  0.0902 normalized occupancy
43. ATGTGACA  0.0901 normalized occupancy
44. CACGCTAA  0.0891 normalized occupancy
45. CATGGAGG  0.0891 normalized occupancy
46. CATGGCAG  0.0887 normalized occupancy
47. ACACCTGG  0.0881 normalized occupancy
48. GTGGAAAA  0.0879 normalized occupancy
49. CCCGTGCA  0.0874 normalized occupancy
50. ACACCTGA  0.0871 normalized occupancy
51. TATGTGAA  0.0871 normalized occupancy
52. GCGTGTCA  0.0867 normalized occupancy
53. AATGTGAG  0.0853 normalized occupancy
54. AGTGCACG  0.0853 normalized occupancy
55. TCGTGACA  0.0851 normalized occupancy
56. ATCGTGCG  0.0851 normalized occupancy
57. GCACGCCC  0.0848 normalized occupancy
58. GCACCTGC  0.0846 normalized occupancy
59. GCATTCTA  0.0844 normalized occupancy
60. AGCGCGCG  0.0841 normalized occupancy
61. AGTGCACA  0.0838 normalized occupancy
62. TCGTGTAA  0.0836 normalized occupancy
63. ACCGTGCG  0.0828 normalized occupancy
64. AACGCTAC  0.0825 normalized occupancy
65. CACAACCA  0.0825 normalized occupancy
66. GCGCGCGC  0.0821 normalized occupancy
67. ATAGCGTA  0.0819 normalized occupancy
68. GATGTGAA  0.0819 normalized occupancy
69. GATGTGAC  0.0817 normalized occupancy
70. GCTATACA  0.0815 normalized occupancy
71. AAGTATAG  0.0813 normalized occupancy
72. ATACCTGC  0.0811 normalized occupancy
73. TCACCTGA  0.0809 normalized occupancy
74. ATCCCCCC  0.0808 normalized occupancy
75. CCGTGTAG  0.0808 normalized occupancy
76. CCGTGACA  0.0807 normalized occupancy
77. ACTAACAT  0.0807 normalized occupancy
78. CATATTGA  0.0806 normalized occupancy
79. AAGTGTAT  0.0806 normalized occupancy
80. AGCATACT  0.0804 normalized occupancy
81. AGGTGTAC  0.0803 normalized occupancy
82. ATTCTACC  0.0801 normalized occupancy
83. ATAGTCAG  0.0801 normalized occupancy
84. ATCGTGCC  0.08 normalized occupancy
85. CCGTGTAA  0.0797 normalized occupancy
86. CCGTGTAC  0.0796 normalized occupancy
87. CCACCTCG  0.0794 normalized occupancy
88. ATAACGCC  0.0792 normalized occupancy
89. TGCCAAAA  0.0792 normalized occupancy
90. TAGATTGA  0.0791 normalized occupancy
91. GGAGTGCA  0.0787 normalized occupancy
92. CCCGTGCC  0.0787 normalized occupancy
93. TCAAATAA  0.0786 normalized occupancy
94. ACCGTGCA  0.0786 normalized occupancy
95. AGGTGTAG  0.0785 normalized occupancy
96. GTTGTTTA  0.0784 normalized occupancy
97. AATCGGGA  0.0782 normalized occupancy
98. CCGTGACG  0.0782 normalized occupancy
99. GCATAAAA  0.0781 normalized occupancy
100. GGTGCACA  0.078 normalized occupancy
101. GAACGCGA  0.0778 normalized occupancy
102. GAAAATCA  0.0778 normalized occupancy
103. GCAGCACA  0.0778 normalized occupancy
104. GGCCACTA  0.0777 normalized occupancy
105. CTCATTCC  0.0776 normalized occupancy
106. ATGGAGAA  0.0775 normalized occupancy
107. AGTAAAAA  0.0773 normalized occupancy
108. AGCGCGTC  0.0772 normalized occupancy
109. TGTAACAA  0.0771 normalized occupancy
110. CTTAAGCA  0.077 normalized occupancy
111. GTGCACTA  0.0769 normalized occupancy
112. CTATGGGC  0.0769 normalized occupancy
113. CGAAATAC  0.0768 normalized occupancy
114. GCCGTGCA  0.0768 normalized occupancy
115. AGGTGACC  0.0766 normalized occupancy
116. CAAACCTC  0.0765 normalized occupancy
117. GGTGCGGA  0.0762 normalized occupancy
118. CCTGTGAG  0.0762 normalized occupancy
119. AGAACGCA  0.0762 normalized occupancy
120. AAAATCTC  0.0762 normalized occupancy
121. AGGAGATG  0.0762 normalized occupancy
122. CTTAGCCA  0.0761 normalized occupancy
123. CTCAAATA  0.0761 normalized occupancy
124. AGAGCGTA  0.0758 normalized occupancy
125. AAAATTGA  0.0757 normalized occupancy
126. GATGACTA  0.0757 normalized occupancy
127. ATGAGCCC  0.0757 normalized occupancy
128. GAGTGTAC  0.0756 normalized occupancy
129. ACCGTGCC  0.0756 normalized occupancy
130. CGGGTGCA  0.0755 normalized occupancy
131. GGACGCGA  0.0754 normalized occupancy
132. GATGGCAA  0.0752 normalized occupancy
133. AAGTGACC  0.0751 normalized occupancy
134. GGGTGACC  0.0751 normalized occupancy
135. CTGCCTAA  0.075 normalized occupancy
136. CCGTGACC  0.075 normalized occupancy
137. AGGTGACG  0.075 normalized occupancy
138. AAGGGGAC  0.0746 normalized occupancy
139. ACCTTTAA  0.0744 normalized occupancy
140. CCTATTAA  0.0743 normalized occupancy
141. CAATCGAC  0.0743 normalized occupancy
142. AGAGTGCA  0.0743 normalized occupancy
143. ACACTGAC  0.0742 normalized occupancy
144. GACGCTAC  0.0742 normalized occupancy
145. GGAATAAA  0.0741 normalized occupancy
146. AGTCTCGA  0.0741 normalized occupancy
147. ATCACGGC  0.0739 normalized occupancy
148. GTAGTTGA  0.0738 normalized occupancy
149. GGCTATCA  0.0738 normalized occupancy
150. TTCAAGAA  0.0738 normalized occupancy
151. AGTGTTAC  0.0737 normalized occupancy
152. ATAGCGTC  0.0734 normalized occupancy
153. CCTTTGTA  0.0734 normalized occupancy
154. GAAGGTGC  0.0733 normalized occupancy
155. ATTCACCG  0.0732 normalized occupancy
156. CTCTATGA  0.0732 normalized occupancy
157. ACAGCGTC  0.0731 normalized occupancy
158. AGGGTTGC  0.0731 normalized occupancy
159. TCTCGAAA  0.0729 normalized occupancy
160. ACAGCGAG  0.0728 normalized occupancy
161. AGGCAGTA  0.0728 normalized occupancy
162. CTTCGCTA  0.0727 normalized occupancy
163. ATTCCAAT  0.0727 normalized occupancy
164. AAGTAGGA  0.0726 normalized occupancy
165. AACGCTAG  0.0726 normalized occupancy
166. CTTTTCGA  0.0725 normalized occupancy
167. ACGCCGAA  0.0725 normalized occupancy
168. AAGCAGTA  0.0725 normalized occupancy
169. CAAGAAAC  0.0724 normalized occupancy
170. ACGTCTAA  0.0724 normalized occupancy
171. CTTGGTCC  0.0723 normalized occupancy
172. ACTTTAAG  0.0722 normalized occupancy
173. AAGACAAG  0.0722 normalized occupancy
174. CAAGTCGC  0.0719 normalized occupancy
175. AGAGCGAG  0.0719 normalized occupancy
